Screening data (PubChem BioAssay)
GPR151 activ – activators of human GPR151; Q8TDV0; PathHunter beta-arrestin GPR151 cells, luminescence; activation, % at 11.2 µM; hit rate 1% among 650,000; in the data active = activation above about 4.9%;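 also: 0% = median of compound wells and 100% = cells with positive control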
FBW7 activator – activators of human E3 ligase FBW7; Q969H0; AlphaScreen FBW7–phospho-cyclin E peptide binding, activator screen; normalized activity (activation), % at 26.1 µM; hit rate 0.13% among 650,000; in the data active = normalized activity above about 1.9%;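 also: purified mutant Fbw7 with reduced substrate affinity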
MITF primary – blocks human microphthalmia-associated transcription factor. O75030. hit rate 0.91% among 650,000. inhibition, % at 2.6 µM. AlphaScreen MITF homodimerization, bead proximity signal; in the data active = inhibition above about 50%;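 also: 0% = vehicle wells with protein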
TEAD-YAP block – TEAD-YAP interaction inhibition; HEK-TIYL cells, TEAD-Gal4/YAP UAS-luciferase luminescence; inhibition, % at 9.12 µM; hit rate 1.4% among 640,000; AID 1259422; in the data active = inhibition above about 32%;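 also: 0% = median of test compound wells and 100% = reference inhibitor wells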
* hit, by the source's call. In the library only some 3.4% were active in any assay of this set; here they are far more common.

SMILES | GPR151 activ | FBW7 activator | MITF primary | TEAD-YAP block
COc1ccc(COC(=O)C2=C(C)NC3=C(C(=O)CC(C)(C)C3)C2c2cccc([N+](=O)[O-])c2)cc1 (stereo not given) | -0.5 | 0.0 | 0.1 | 21.7
CN(C)c1ccc(C(=O)Nc2ccccc2F)cc1 | -8.9 | 0.2 | -4.5 | 74.5*
CC(C)(C)NC(=O)NC(=O)COc1ccccc1C#N | -2.1 | -0.1 | 0.7 | 40.3*
COc1ccc(Cc2noc(-c3ccc(OC)c(OC)c3)n2)cc1OC | -0.8 | 0.0 | 4.1 | 1.6
CCC1(C)CC(CC(=O)O)(c2ccc(F)cc2)CCO1 (stereo not given) | -0.6 | -0.7 | -2.4 | -3.7
CCN1CCN(CC(=O)Nc2ccc(Cl)cc2)C(=O)C1=O | -1.9 | 1.9* | 19.2 | 6.7
CC(=O)c1cccc(NC(=O)CSc2nnc3c4ccccc4n(CCc4ccccc4)c3n2)c1 | 1.9 | 0.0 | 1.8 | 40.3*
c1cc2c(cc1-c1cnc3ccc(NC4CCOCC4)nn13)OCO2 | -0.2 | -0.3 | -28.3 | 54.4*
Cc1ccc(S(=O)(=O)Nc2nc(O)c(C3=c4cc([N+](=O)[O-])ccc4=NC3=O)s2)cc1 | 1.9 | 0.0 | 10.6 | -1.9
CSc1nc(C(=O)NCC2Cc3cc(-c4nc(C)cnc4C)ccc3O2)cs1 (stereo not given) | -1.0 | -0.2 | 2.1 | 4.4
C/C(=N\NC(=O)Cc1cccn1C)c1cccc(Br)c1 | 1.6 | -0.1 | -13.3 | 1.5
CCN(CC)C(=O)C1CCCc2c1[nH]c1ccc(Cl)cc21 (stereo not given) | 1.8 | -0.1 | 1.8 | 59.0*
O=S(=O)(NCc1nc(-c2ccc(Cl)cc2)no1)c1ccccc1 | -1.7 | 0.5 | 2.4 | 10.9
CC1=CC(C)(C)N(S(=O)(=O)c2ccc(F)cc2)c2ccc(C)cc21 | -0.5 | 1.0 | 11.1 | 44.3*
COc1ccccc1C(=O)Nn1c(-c2ccc(C(C)(C)C)cc2)nc2ccccc2c1=O | -0.2 | 0.0 | 17.3 | 39.7*
CC(=O)Nc1ccc(N2C(=O)CSC2c2ccc3c(c2)OCO3)cc1 (stereo not given) | 0.9 | -0.1 | -2.5 | -5.7
O=C(NNC(=S)Nc1ccccc1C(F)(F)F)c1ccc(Br)o1 | -1.8 | 0.0 | -20.9 | -32.5
OCCCNc1ccc2ncc(-c3ccc4c(c3)OCO4)n2n1 | 0.6 | 0.1 | -9.5 | 61.0*
COc1cc(Nc2nc(Nc3ccc(N4CCOCC4)cc3)c3[nH]cnc3n2)cc(OC)c1OC | -3.8 | 0.1 | 12.6 | 63.9*
COc1cccc(CNC(=O)c2cc3oc4ccccc4c3n2C)c1OC | 0.3 | -0.3 | 15.3 | 35.8*
C/C(=N/NC(=O)CNC(=O)c1ccccc1O)c1ccc(F)cc1 | -1.1 | 0.0 | 12.3 | -1.3
CCN(CC)c1ccc(NC(=O)CNCCN2CCOCC2)c(C)c1 | 1.7 | -0.1 | 60.6* | 2.2
CC(=O)c1ccc(NC2=C(N3CCCCC3)C(=O)c3ccccc3C2=O)cc1 | -1.6 | 0.0 | 2.7 | -3.9
O=C(COc1ccc(Br)cc1Cl)Nc1nccs1 | -8.2 | 0.7 | 11.5 | 91.6*
Cc1ccc(Cl)c(NC(=O)CSc2nc(N)cc(=O)[nH]2)c1Cl | 2.2 | -0.1 | -10.7 | 3.1
SMILES | GPR151 activ | FBW7 activator | MITF primary | TEAD-YAP block
O=C(c1ccc(F)cc1)N1c2ccccc2CCc2ccccc21 | -1.1 | 0.1 | 3.0 | 3.5
CC(C)(C)n1nc2c(c1NC(=O)c1ccc(-c3ccccc3)cc1)CS(=O)C2 (stereo not given) | 0.1 | 0.1 | 12.3 | -0.2
COc1cc(C2C(C#N)=C(N)N(c3ccc(Br)cc3)C3=C2C(=O)CCC3)cc(OC)c1OC (stereo not given) | -0.7 | 0.3 | 10.4 | 20.1
CCC(Sc1nc2ccncc2[nH]1)C(=O)N(CC)CC (stereo not given) | 1.1 | 0.0 | -6.4 | -14.1
COc1ccc(OC)c(CN2CCC(C(=O)NCc3ccc(C)cc3)CC2)c1 | -0.8 | -0.3 | 22.7 | 3.4
COc1ccc(Cl)cc1C(=O)Nc1nc2ccc(S(C)(=O)=O)cc2s1 | -0.6 | 0.1 | 5.5 | -3.3
O=C(N/N=C/c1ccc(O)c2ncccc12)c1cccc(Br)c1 | -0.3 | -0.3 | 103.3* | 37.9*
CC(C)(C)c1ccc(C(=O)On2c(-c3ccc(C(C)(C)C)cc3)nc3ccccc3c2=O)cc1 | -0.5 | -0.7 | -4.1 | 37.9*
COc1ccc(NCC(=O)n2c(C)c(C)c3ccccc32)cc1 | -0.9 | 0.2 | 8.5 | 52.5*
O=C1c2cccc([N+](=O)[O-])c2C(=O)N1c1ccc(Oc2cccc3ccccc23)cc1 | 1.1 | -0.1 | 5.8 | 73.7*
COc1ccc(-c2nc(N)c3ncn(-c4ccccc4)c3n2)cc1 | -0.6 | 0.1 | -5.7 | 1.3
COc1ccc(CCNc2cc(-c3cccs3)nc(N)n2)cc1 | 1.6 | 0.1 | 12.6 | 8.2
Cc1ccc(C)n1-c1ccc(C(=O)O)c(Cl)c1 | 2.4 | -0.7 | 81.3* | -6.5
Cc1cc2c(cc1C)C(c1cccc([N+](=O)[O-])c1)CC(=O)N2 (stereo not given) | -0.2 | -0.1 | -4.7 | 18.3
